Laboratory results published in PubChem BioAssay (NCATS).
Inconclusive results are not listed. The source made the active and inactive calls. Unless noted, the call rests on the fitted dose curve; in most records, active means well fitted curve in the direction sought with a large enough effect; inconclusive means small, poorly fitted or top-dose-only effect, or another doubt; inactive means no such curve, though single readings can be large; an effect the other way counts as inactive or inconclusive.

Experiments:
[1] = molecular target: Cytochrome P450 1A2 (Homo sapiens) (UniProt P05177); assay: p450-cyp1a2 (AID 410; calls by dose curve;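 further: -100% = full effect of reference inhibitor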)
Method in brief: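 Read-out is luminescence from luciferin produced by CYP1A2 demethylation of Luciferin-ME (100uM, at Km). Detection reagent stopped the 60 min NADPH-dependent reaction; signals were normalized to 57 uM furafylline.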

[2] = molecular target: Mitogen-activated protein kinase 10 (Mus musculus) (UniProt Q61831); assay: JNK3 AlphaScreen Assay (AID 530; active means well fitted curve in either direction with a large enough effect, not every such curve was filed as active;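 further: kinase came from lysate of stimulated human HepG2 cells; signal reports phosphorylation of biotinylated GST-cJun 1-79 at Ser73 with 10 µM ATP; on the % scale 0 is the no-effect control and ±100 the full control effect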)
Method in brief: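 Kinase buffer: 20 mM Tris-HCl pH 7.6, 10 mM MgCl2, 1 mM DTT, 0.1 mM Na3VO4, 0.01% Tween-20; ATP 10 uM. Substrate biotin-GST-cJun(1-79), enzyme from activated HepG2 lysates. Detection by Ser73 phospho-antibody AlphaScreen.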

[3] = molecular target: 3',5'-cyclic-AMP phosphodiesterase 4B (Homo sapiens) (UniProt Q07343); assay: qHTS Assay for Inhibitors of PDE-IV (AID 607; active means well fitted activation curve with a large enough effect in the main read-out, with a control signal flat, not every such curve was filed as active; further: % of control where 0% means no effect)
Method in brief: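 Cell-based read-out of cAMP via a modified cyclic nucleotide-gated channel and membrane potential dye (535/590 nm) in HEK293 cells expressing PDE4 endogenously. Compounds tested up to 22.9 uM final; 100 uM RO 20-1724 reference.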

[4] = qHTS Assay for Lipid Storage Modulators (AID 1519; calls by dose curve); settings: Drosophila S3 cells, BODIPY lipid droplet/cell ratio, laser cytometry, cells loaded with oleic acid
Method in brief: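 Cells seeded at 5,000 per well were treated with compounds over a concentration series and loaded with oleic acid (400 uM, as added). Lipid droplet fluorescence (488 nm excitation, 500-530 nm channel) was read by laser-scanning cytometry and normalized to 20 uM Triacsin C.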

[5] = molecular target: Ubiquitin carboxyl-terminal hydrolase 1 (Homo sapiens) (UniProt O94782); assay: Inhibitors of USP1/UAF1: Pilot qHTS (AID 504865);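 further: rhodamine fluorescence freed from ubiquitin-rhodamine substrate followed over time; top concentration of the series differs between compounds; on the % scale 0 is the no-effect control and ±100 the full control effect; nearly all actives have a fitted effect of over 35% in size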
Method in brief: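 Deubiquitinase activity followed as kinetic rhodamine fluorescence release from 150 nM Ub-Rho. 1 nM USP1/UAF1 with compound, after 15 min room-temperature preincubation, in HEPES pH 7.8 buffer containing TCEP, EDTA, BSA and Tween-20.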

[6] = molecular target: DNA dC->dU-editing enzyme APOBEC-3G (Homo sapiens) (UniProt Q9HC16); assay: qHTS for inhibitors of Vif-A3G interactions: Validation (AID 588379); further: 0% is about no effect
Method in brief: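 Yellow fluorescence (Ex 488, Em 500-530) of Vif-coexpressing HeLa A3G-eYFP cells, scanned by Acumen cytometer, reports blocked A3G degradation. Cells plated at 700/well overnight at 37 deg C before compound addition, then a further overnight compound incubation at 37 deg C.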

[7] = qHTS Assay for Identifying Gametocytocidal Compounds (AID 743244);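 further: on the % scale 0 is the no-effect control and ±100 the full control effect; actives lower the fluorescent signal which means gametocytes are killed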; settings: P. falciparum 3D7 stage III-V gametocytes, alamarBlue, 72 h; max response: stronger effect = lower value
Method in brief: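 Compounds are pinned into medium, gametocytes (stage III–V, 3D7, 20,000 cells/well) added, and plates held 72 h at 37 °C in 5% CO2. AlamarBlue follows for 24 h before fluorescence reading.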

[8] = P-glycoprotein substrates identified in KB-8-5-11 adenocarcinoma cell line, qHTS therapeutic library screen (AID 1346987); further: on the % scale 0 is the no-effect control and ±100 the full control effect; nearly all actives have a fitted effect of over 65% in size
Method in brief: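 Human cervical adenocarcinoma KB-8-5-11 cells, selected in colchicine to over-express P-gp and assayed without it, were exposed for 72 h to titrated compounds. An ATP-based luminescent viability signal gave AC50.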

[9] = qHTS for Inhibitors of the Functional Ribonucleoprotein Complex (vRNP) of Lassa (LASV) Arenavirus: LASV Primary Screen - GLuc reporter signal (AID 1347082; calls by dose curve; tested in HEK293 reporter line; further: on the % scale 0 is the no-effect control and ±100 the full control effect; nearly all actives have a fitted effect of over 60% in size)
[10] = qHTS for Inhibitors of the Functional Ribonucleoprotein Complex (vRNP) of Lassa (LASV) Arenavirus: Viability assay - alamar blue signal for LASV Primary Screen (AID 1347083; calls by dose curve; tested in HEK293 reporter line; further: on the % scale 0 is the no-effect control and ±100 the full control effect; nearly all actives have a fitted effect of over 80% in size)
[11] = qHTS for Inhibitors of the Functional Ribonucleoprotein Complex (vRNP) of Lymphocytic Choriomeningitis Arenaviruses (LCMV): Viability assay - alamar blue signal for LCMV Primary Screen (AID 1347085; calls by dose curve; tested in HEK293 reporter line; further: on the % scale 0 is the no-effect control and ±100 the full control effect; nearly all actives have a fitted effect of over 80% in size)
[12] = molecular target: Nucleoprotein (Lymphocytic choriomeningitis virus (strain Armstrong)) (UniProt P09992); assay: qHTS for Inhibitors of the Functional Ribonucleoprotein Complex (vRNP) of Lymphocytic Choriomeningitis Arenaviruses (LCMV): LCMV Primary Screen - GLuc reporter signal (AID 1347086; calls by dose curve; further: on the % scale 0 is the no-effect control and ±100 the full control effect; nearly all actives have a fitted effect of over 70% in size)
[13] = test system: Zika virus NS2B-NS3 protease; assay: Primary screen GU AMC qHTS for Zika virus inhibitors (AID 1347154);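 further: 0% = no-inhibitor control and -100% = no-enzyme control; nearly all actives have a fitted effect of over 70% in size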
Method in brief: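 Fluorogenic AMC-substrate cleavage by noncovalent NS2B-NS3 protease complex (25 nM, pH 8.0 Tris buffer with Tween 20) followed for 15 minutes at room temperature (~20% conversion). Percent inhibition from ex340/em450 signal change, fitted by 4-parameter Hill equation.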

[14] = Primary qHTS for small molecule stabilizers of the endoplasmic reticulum resident proteome: Secreted ER Calcium Modulated Protein (SERCaMP) assay (AID 1508630); further: on the % scale 0 is the no-effect control and ±100 the full control effect
Method in brief: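 The SH-SY5Y reporter protocol was run at 3 concentrations up to 38.3 uM (primary) or 11 concentrations (follow-up): 16 h compound, 100 nM thapsigargin for 4 h, then extracellular luciferase luminescence.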

KB-3-1 = assay: Cytotoxic Profiling of Annotated Libraries Using Quantitative High-Throughput Screening (AID 1296008); settings: Five cell lines viability, CellTiter-Glo ATP luminescence, 48-72 h; max response: stronger effect = lower value; further: on the % scale 0 is the no-effect control and ±100 the full control effect; nearly all actives have a fitted effect of over 60% in size
Method in brief: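 Cytotoxicity was measured as CellTiter-Glo ATP luminescence, read after 10 min at room temperature. Compound treatment of the cells lasted 48 or 72 hr at 37 degrees Celsius in a qHTS format.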

[15] = Drug repurposing screens with cells derived from glioblastoma tumor samples (AID 1345199); settings: GBM patient neurospheres viability, ATP luminescence, 48 h; Potency: tumour line A; series mostly up to 45.9 µM; further: on the % scale 0 is the no-effect control and ±100 the full control effect; nearly all actives have a fitted effect of over 40% in size
Method in brief: (§1)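 Primary testing used CD133+ neurospheres from four GBM patients, seven concentrations, 48 h exposure and ATP-based viability; confirmation added three slower-growing patient lines.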

astro = assay: as above; settings: viability, ATP luminescence, 48 h; series mostly up to 45.9 µM
Method in brief: as §1

[16] = molecular target: Luciferin 4-monooxygenase (Photinus pyralis) (UniProt P08659); assay: Biochemical firefly luciferase enzyme assay for NPC (AID 624030);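 further: purified P. pyralis luciferase at 10 nM with luciferin and ATP substrate; 0% = DMSO and -100% = full luciferase inhibition by PTC124 control; nearly all actives have a fitted effect of over 70% in size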
Method in brief: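 Direct inhibition of firefly luciferase enzyme (10 nM final, 50 mM Tris Acetate) assessed by luminescence within 5 minutes. Percent activity scaled between DMSO and PTC124 positive control, with concentration-effect curves classified by fit quality and response.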

[17] = molecular target: Glucocorticoid receptor (Homo sapiens) (UniProt P04150); assay: qHTS assay for small molecule agonists of glucocorticoid receptor signaling (AID 588532; active means well fitted curve in the direction sought with a large enough effect in the signal ratio, with a control signal flat; the % refers to the signal ratio;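 further: 100% = dexamethasone at 0.1 µM and 0% = DMSO only wells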); settings: HeLa MMTV-bla, beta-lactamase ratio, agonist, 18 h; stronger effect = higher value; percent of dexamethasone control, DMSO zero
Method in brief: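 Agonist-mode qHTS: GRE-driven beta-lactamase in HeLa cells exposed 18 h to titrated compounds (up to 92 uM), then CCF4 ratio read after 2 h at RT; Hill-fitted EC50, efficacy relative to 0.1 uM dexamethasone.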

[18] = qHTS assay for small molecule agonists of retinoid X receptor alpha signaling (AID 588544; calls by dose curve;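 on activation: 0% = DMSO basal wells and 100% = reference agonist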); settings: HEK293T RXRa-UAS-bla, beta-lactamase reporter, 18 h; 530 nm emission
[19] = molecular target: Retinoic acid receptor RXR-alpha (Homo sapiens) (UniProt P19793); assay: as above
[20] = molecular target: Thyroid hormone receptor beta (Homo sapiens) (UniProt P10828); assay: qHTS assay for small molecule agonists of thyroid hormone receptor beta signaling (AID 588545; calls by dose curve)
Method in brief: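 Cells (2500/well) were seeded, incubated 4 hrs at 37 C, dosed with a compound series, incubated 18 hrs, loaded with CCF4 dye for 2 hrs at RT, then read for fluorescence. Data were scaled between DMSO (0%) and 10 nM T3 (100%).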

[21] = qHTS assay for small molecule antagonists of retinoid X receptor alpha signaling (AID 588546; active means well fitted inhibition curve with a large enough effect in the signal ratio, with a control signal flat, not every such curve was filed as active; the % refers to the signal ratio;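 further: cells stimulated with 9-cis-retinoic acid as agonist; on the % scale 0 is the no-effect control and ±100 the full control effect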); settings: HEK293T RXRa-UAS-bla, beta-lactamase ratio, antagonist mode; measured here: W530 green channel, cytotoxicity proxy
Method in brief: (§2)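 Beta-lactamase reporter inhibition, read as CCF4 fluorescence ratio (ex 405, em 460/530 nm) after 2 h at RT. HEK293T UAS-bla cells, 2500/well, were stimulated with 9-cis-RA at 500 or 100 nM final alongside test compound for 18 h at 37 C.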

[22] = molecular target: Retinoic acid receptor RXR-alpha (Homo sapiens) (UniProt P19793); assay: as above; settings: HEK293T RXRa-UAS-bla, beta-lactamase ratio, antagonist mode
Method in brief: as §2

[23] = qHTS assay for small molecule activators of the nuclear factor-kappa B (NF-kB) signaling pathway (AID 651749; active means well fitted activation curve with a large enough effect in the signal ratio; the % refers to the signal ratio; further: % of control where 0% means no effect); settings: NF-kB-bla ME-180 cells, beta-lactamase FRET ratio, 16 h; activation: stronger effect = higher value
Method in brief: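 FRET-based beta-lactamase detection in ME-180 cells reports NF-kB response-element-driven transcription following overnight (16 hr) compound treatment.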

[24] = molecular target: Peroxisome proliferator-activated receptor alpha (Homo sapiens) (UniProt Q07869); assay: qHTS assay for small molecule agonists of the peroxisome proliferator-activated receptor alpha (PPARalpha) signaling pathway (AID 651778); settings: PathHunter PPARalpha complementation, chemiluminescence, 6 h; stronger effect = higher value; further: % of control where 0% means no effect
Method in brief: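 Chemiluminescence from complemented enzyme reported PPARalpha activation in cells after 6 hr of compound treatment at 37 C. The detection reagent was incubated for 60 min at room temperature, and compounds were scored as agonists.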

[25] = qHTS assay for small molecule agonists of the antioxidant response element (ARE) signaling pathway measured by Nrf2-dependant transcriptional activity (AID 720636; active means well fitted curve in the direction sought with a large enough effect in the repeat runs; an effect the other way counts as inactive or inconclusive; further: % of control where 0% means no effect)
Method in brief: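 Quantitative HTS format in HepG2 cells stably expressing an ARE-luciferase reporter; 16 hr compound treatment at 37 C, luciferase signal detected with ONE-Glo.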

[26] = qHTS assay for small molecule agonists of the antioxidant response element (ARE) signaling pathway measured by Nrf2-dependant transcriptional activity - cell viability counter screen (AID 720653; active means well fitted curve in the direction sought with a large enough effect in the repeat runs; an effect the other way counts as inactive or inconclusive; further: on the % scale 0 is the no-effect control and ±100 the full control effect); settings: ARE-bla HepG2 viability, CellTiter-Glo ATP luminescence, 16 h; max response: stronger effect = lower value
Method in brief: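 Cytotoxicity counter screen: intracellular ATP quantified by CellTiter-Glo luminescence in the same ARE-bla HepG2 plates, after 16 h compound exposure and a 2 h beta-lactamase substrate step.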

[27] = qHTS assay for cell viability of HEK293 cells (AID 743288); settings: ATP luminescence (CellTiter-Glo), 18 h; max response: stronger effect = lower value; further: on the % scale 0 is the no-effect control and ±100 the full control effect; nearly all actives have a fitted effect of over 50% in size
Method in brief: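 Readout is luciferase-coupled ATP content (CellTiter-Glo luminescence, 30 min room temperature) as a measure of metabolically competent cells. Parental HEK293 cells were plated 5 h or more before compound addition, then treated 18 h at 37 C.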

[28] = qHTS assay for cell viability of the p53RE-bla HCT-116 cell line (AID 743292); further: on the % scale 0 is the no-effect control and ±100 the full control effect; nearly all actives have a fitted effect of over 55% in size
Method in brief: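 Viability of compound-treated p53RE-bla HCT-116 cells is taken from ATP-dependent luciferase luminescence. Treatment lasts 16 h at 37 C after a 5 h settling period; detection follows 30 min at room temperature.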

[29] = Primary qHTS for Huh7 cytotoxicity: counterscreen for inhibitors of MERS-S pseudotyped particle cell entry (AID 1479147; calls by dose curve); settings: outcome: dose series up to 57.1 µM unless noted
[30] = Primary qHTS for inhibitors of MERS-S pseudo-typed particle cell entry (AID 1479149; calls by dose curve; further: nearly all actives have a fitted effect of over 60% in size)
[31] = Primary qHTS for Vero E6 cytotoxicity: counterscreen for inhibitors of SARS-S pseudo-typed particle cell entry (AID 1479150; calls by dose curve); settings: outcome: dose series up to 57.1 µM unless noted
[32] = Cytotoxicity counterscreen for inhibitors of SARS-CoV-2 cell entry (AID 1645845; calls by dose curve; further: nearly all actives have a fitted effect of over 50% in size)
Method in brief: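 ATP-content luminescence (ATPLite 1step, 15 min RT) read after 48 h compound exposure of Expi293F cells stably expressing human ACE2; normalized to cells-only wells and media-only wells.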

[33] = Primary qHTS to identify inhibitors of SARS-CoV-2 cell entry (AID 1645846; calls by dose curve; further: nearly all actives have a fitted effect of over 45% in size); settings: activity change, negative = inhibition: at 57.1 µM (top of the series) unless noted
Method in brief: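 Entry measured by luciferase signal 48 h after adding SARS-CoV-2-S pseudotyped MLV particles to HEK293-ACE2 cells preincubated 1 h with compounds. Normalisation: bald particles and spike particles.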

[34] = molecular target: Glutathione peroxidase 1 (Homo sapiens) (UniProt P07203); assay: Primary qHTS Assay for Inhibitors of Recombinant Selenoprotein Glutathione Peroxidase 1 (GPX1) (AID 1845191); further: nearly all actives have a fitted effect of over 65% in size
Method in brief: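 NADPH consumption tracked by fluorescence at 340/450 nm between t=0 and t=15 min, room temperature. Final mix: 10 nM GPX1, 100 nM glutathione reductase, 1 mM GSH, 0.5 mM NADPH, 0.5 mM cumene hydroperoxide, 0.01% BSA; 30 min compound–enzyme preincubation.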

[35] = molecular target: Phospholipid hydroperoxide glutathione peroxidase GPX4 (Homo sapiens) (UniProt P36969); assay: Primary qHTS Assay for Inhibitors of Recombinant Selenoprotein Glutathione Peroxidase 4 (GPX4) (AID 1845192); further: on the % scale 0 is the no-effect control and ±100 the full control effect; nearly all actives have a fitted effect of over 65% in size
Method in brief: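 NADPH consumption followed by fluorescence at 340/450 nm, t=0 and after 15 min at room temperature. Reaction started with cumene hydroperoxide (0.5 mM final) after 30 min compound–GPX4 preincubation; final 200 nM GPX4, 100 nM GR, 1 mM GSH, 0.5 mM NADPH.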

[36] = molecular target: Nuclear receptor subfamily 1 group I member 2 (Rattus norvegicus) (UniProt Q9R1A7); assay: qHTS assay for small molecule activators of the rat pregnane X receptor (rPXR) signaling pathway (AID 651751; call rule not given here; further: 0% is about no effect); settings: rPXR reporter cells, luciferase (One-Glo), 24 h
[37] = qHTS assay for small molecule activators of the human pregnane X receptor (PXR) signaling pathway (AID 720659; call rule not given here; further: 0% is about no effect)

Sequence of Retinoic acid receptor RXR-alpha (Homo sapiens) (P19793 whole entry, looked up): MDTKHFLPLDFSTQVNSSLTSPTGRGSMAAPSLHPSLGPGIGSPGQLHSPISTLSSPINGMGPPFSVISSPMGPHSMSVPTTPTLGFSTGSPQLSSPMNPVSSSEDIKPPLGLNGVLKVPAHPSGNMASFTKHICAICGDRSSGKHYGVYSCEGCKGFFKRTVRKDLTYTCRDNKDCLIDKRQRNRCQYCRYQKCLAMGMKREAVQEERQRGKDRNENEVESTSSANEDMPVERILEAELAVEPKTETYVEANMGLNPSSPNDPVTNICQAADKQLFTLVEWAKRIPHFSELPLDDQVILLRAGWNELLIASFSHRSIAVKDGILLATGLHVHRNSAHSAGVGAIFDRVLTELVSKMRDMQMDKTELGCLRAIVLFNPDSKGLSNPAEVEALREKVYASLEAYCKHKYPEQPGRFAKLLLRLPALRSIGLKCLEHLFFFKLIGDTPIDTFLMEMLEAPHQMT
Sequence of Luciferin 4-monooxygenase (Photinus pyralis) (P08659 whole entry, looked up): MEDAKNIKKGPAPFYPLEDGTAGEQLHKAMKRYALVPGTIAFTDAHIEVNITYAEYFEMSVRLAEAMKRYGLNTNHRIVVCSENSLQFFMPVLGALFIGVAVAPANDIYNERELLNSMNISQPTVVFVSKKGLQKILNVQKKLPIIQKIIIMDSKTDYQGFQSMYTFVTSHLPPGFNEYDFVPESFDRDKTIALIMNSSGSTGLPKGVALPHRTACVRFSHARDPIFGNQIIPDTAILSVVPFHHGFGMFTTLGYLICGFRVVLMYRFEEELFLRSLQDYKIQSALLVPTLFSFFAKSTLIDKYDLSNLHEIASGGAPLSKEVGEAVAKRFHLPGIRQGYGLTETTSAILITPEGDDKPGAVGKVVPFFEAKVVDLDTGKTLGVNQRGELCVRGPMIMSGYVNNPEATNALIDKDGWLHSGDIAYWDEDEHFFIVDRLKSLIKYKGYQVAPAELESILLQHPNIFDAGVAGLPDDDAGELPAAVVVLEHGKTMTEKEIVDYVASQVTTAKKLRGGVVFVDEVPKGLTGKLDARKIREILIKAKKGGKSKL
Sequence of Glutathione peroxidase 1 (Homo sapiens) (P07203 whole entry, looked up): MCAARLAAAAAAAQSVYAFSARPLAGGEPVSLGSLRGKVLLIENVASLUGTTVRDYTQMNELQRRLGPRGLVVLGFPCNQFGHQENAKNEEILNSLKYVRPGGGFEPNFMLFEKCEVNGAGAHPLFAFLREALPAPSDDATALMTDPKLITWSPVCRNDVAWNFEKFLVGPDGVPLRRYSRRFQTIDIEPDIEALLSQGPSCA
Sequence of Nuclear receptor subfamily 1 group I member 2 (Rattus norvegicus) (Q9R1A7 whole entry, looked up): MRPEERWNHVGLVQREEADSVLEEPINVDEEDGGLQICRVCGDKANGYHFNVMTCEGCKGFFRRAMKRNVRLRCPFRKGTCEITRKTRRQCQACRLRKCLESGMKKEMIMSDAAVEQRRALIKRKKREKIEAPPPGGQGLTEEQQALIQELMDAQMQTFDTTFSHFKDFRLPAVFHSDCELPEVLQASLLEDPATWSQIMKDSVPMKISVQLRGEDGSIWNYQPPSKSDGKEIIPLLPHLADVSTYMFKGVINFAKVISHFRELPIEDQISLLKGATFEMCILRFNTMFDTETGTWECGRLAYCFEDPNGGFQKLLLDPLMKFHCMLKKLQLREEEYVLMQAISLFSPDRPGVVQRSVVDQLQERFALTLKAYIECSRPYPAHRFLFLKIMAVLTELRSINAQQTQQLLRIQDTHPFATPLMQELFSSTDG
Sequence of 3',5'-cyclic-AMP phosphodiesterase 4B (Homo sapiens) (Q07343 whole entry, looked up): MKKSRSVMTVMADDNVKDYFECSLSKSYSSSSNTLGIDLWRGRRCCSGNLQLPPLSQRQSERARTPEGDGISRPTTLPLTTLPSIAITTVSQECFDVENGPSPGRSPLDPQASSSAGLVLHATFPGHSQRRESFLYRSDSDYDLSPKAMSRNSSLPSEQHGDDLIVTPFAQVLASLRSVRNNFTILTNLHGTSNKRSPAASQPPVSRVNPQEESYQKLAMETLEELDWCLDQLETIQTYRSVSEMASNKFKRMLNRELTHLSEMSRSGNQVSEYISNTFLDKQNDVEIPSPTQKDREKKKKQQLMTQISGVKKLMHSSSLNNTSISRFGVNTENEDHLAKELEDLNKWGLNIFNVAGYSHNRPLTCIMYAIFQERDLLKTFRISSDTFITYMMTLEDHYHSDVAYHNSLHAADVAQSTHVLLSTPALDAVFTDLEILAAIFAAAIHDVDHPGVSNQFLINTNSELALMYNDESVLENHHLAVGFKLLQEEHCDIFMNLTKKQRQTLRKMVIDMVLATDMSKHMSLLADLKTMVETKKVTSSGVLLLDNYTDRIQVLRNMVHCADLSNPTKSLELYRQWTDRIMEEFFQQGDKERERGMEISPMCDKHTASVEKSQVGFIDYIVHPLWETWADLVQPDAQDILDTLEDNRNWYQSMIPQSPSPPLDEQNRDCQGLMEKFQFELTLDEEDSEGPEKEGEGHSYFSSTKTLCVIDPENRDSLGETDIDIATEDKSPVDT
Sequence of Nucleoprotein (Lymphocytic choriomeningitis virus (strain Armstrong)) (P09992 whole entry, looked up): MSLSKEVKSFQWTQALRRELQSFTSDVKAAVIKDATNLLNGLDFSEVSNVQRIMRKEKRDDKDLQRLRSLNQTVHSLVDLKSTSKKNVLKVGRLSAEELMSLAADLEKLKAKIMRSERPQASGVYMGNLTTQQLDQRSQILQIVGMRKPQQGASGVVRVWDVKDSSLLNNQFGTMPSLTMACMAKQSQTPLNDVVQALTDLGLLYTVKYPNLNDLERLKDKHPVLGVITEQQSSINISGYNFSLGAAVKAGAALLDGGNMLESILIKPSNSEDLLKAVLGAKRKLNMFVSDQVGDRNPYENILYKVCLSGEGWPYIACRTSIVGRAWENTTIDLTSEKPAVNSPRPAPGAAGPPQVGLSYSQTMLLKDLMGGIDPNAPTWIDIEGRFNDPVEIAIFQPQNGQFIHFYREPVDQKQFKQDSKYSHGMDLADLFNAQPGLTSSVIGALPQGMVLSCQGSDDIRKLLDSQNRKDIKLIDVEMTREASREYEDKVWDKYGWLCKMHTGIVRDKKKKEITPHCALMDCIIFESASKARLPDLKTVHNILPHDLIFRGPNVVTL
Sequence of Ubiquitin carboxyl-terminal hydrolase 1 (Homo sapiens) (O94782 whole entry, looked up): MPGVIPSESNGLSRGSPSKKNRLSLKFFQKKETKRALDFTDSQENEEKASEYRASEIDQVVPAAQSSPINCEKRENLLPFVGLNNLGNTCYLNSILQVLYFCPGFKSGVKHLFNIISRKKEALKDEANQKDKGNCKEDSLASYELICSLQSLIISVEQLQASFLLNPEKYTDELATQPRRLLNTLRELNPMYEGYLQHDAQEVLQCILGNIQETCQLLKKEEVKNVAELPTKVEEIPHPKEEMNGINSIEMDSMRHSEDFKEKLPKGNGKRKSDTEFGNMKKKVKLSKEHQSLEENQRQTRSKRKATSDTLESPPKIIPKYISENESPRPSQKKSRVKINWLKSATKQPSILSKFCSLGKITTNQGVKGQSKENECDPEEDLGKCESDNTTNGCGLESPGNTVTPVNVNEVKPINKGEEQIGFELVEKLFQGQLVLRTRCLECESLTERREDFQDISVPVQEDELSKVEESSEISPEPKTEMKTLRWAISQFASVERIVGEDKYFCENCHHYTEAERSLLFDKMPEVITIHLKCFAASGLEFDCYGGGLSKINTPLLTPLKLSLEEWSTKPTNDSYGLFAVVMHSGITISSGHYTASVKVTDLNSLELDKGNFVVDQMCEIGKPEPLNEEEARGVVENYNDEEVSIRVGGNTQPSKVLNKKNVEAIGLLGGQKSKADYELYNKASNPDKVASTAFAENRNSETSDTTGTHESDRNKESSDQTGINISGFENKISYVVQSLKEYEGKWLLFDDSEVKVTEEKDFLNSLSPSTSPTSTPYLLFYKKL
Sequence of Cytochrome P450 1A2 (Homo sapiens) (P05177 whole entry, looked up): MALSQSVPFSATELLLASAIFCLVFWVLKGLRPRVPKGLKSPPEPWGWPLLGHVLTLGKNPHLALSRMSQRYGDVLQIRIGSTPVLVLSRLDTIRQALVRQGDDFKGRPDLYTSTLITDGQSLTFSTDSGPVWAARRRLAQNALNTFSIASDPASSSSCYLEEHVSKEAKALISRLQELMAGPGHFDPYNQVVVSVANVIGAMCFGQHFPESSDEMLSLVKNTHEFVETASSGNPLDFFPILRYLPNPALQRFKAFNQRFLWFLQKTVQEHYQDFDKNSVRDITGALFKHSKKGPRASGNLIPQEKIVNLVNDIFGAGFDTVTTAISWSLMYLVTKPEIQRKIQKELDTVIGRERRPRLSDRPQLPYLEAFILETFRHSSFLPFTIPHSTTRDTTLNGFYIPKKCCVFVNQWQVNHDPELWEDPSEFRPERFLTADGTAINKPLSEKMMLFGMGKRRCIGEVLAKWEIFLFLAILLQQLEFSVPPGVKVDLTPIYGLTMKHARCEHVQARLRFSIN
Sequence of Phospholipid hydroperoxide glutathione peroxidase GPX4 (Homo sapiens) (P36969 whole entry, looked up): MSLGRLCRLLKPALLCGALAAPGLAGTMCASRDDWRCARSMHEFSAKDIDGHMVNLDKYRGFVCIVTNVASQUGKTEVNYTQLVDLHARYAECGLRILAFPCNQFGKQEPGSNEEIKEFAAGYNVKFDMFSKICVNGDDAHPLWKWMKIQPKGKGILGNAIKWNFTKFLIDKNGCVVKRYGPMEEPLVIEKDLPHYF
Sequence of DNA dC->dU-editing enzyme APOBEC-3G (Homo sapiens) (Q9HC16 whole entry, looked up): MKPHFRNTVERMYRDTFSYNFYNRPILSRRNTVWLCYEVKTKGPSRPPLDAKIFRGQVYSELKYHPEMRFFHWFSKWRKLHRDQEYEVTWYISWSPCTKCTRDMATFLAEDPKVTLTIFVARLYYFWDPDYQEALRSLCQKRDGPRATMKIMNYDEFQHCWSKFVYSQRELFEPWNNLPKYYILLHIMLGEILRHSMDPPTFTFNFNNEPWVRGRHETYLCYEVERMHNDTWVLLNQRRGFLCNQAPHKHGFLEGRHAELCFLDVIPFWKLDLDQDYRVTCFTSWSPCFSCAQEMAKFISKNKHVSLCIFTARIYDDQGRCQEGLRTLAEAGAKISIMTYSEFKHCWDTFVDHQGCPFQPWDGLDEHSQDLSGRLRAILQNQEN

Clc1ccc([C@@H]2C[C@H]3CC[C@@H]2N3)cn1
-1.79%: max response ([4]; measured here: lipid channel max response)
inactive: Potency [1] | outcome [2] | Potency [3] | activity change, negative = inhibition ([4]; at 57.5 µM (top of the series)) -3.65% | Potency [5] | Potency [6] | max response [7] 7.9% | Potency [8] | Potency [9] | Potency [10] | Potency [11] | Potency [12] | Potency [13] | Potency [14] | max response (KB-3-1) -6.98% | Potency [15] | Potency (astro)
0.171%: max response ([4]; measured here: cell count channel max response)

COc1ccc(OC)c(C[C@H](C)N)c1
inactive: Potency [16] | max response [7] -1.24% | Potency [8] | max response (KB-3-1) 4.2% | Potency [15] | Potency (astro)

OCCN(CCO)CCO
-6.39%: max response [18]
inactive: activation [17] -3.04% | outcome [19] | Potency [20] | max response [22] -4.54% | Potency [16] | activation [23] -1.09% | max response [24] -0.143% | Potency [25] | max response [26] -4.95% | max response [7] 5.27% | max response [27] -0.515% | outcome [28] | outcome [29] | Potency [30] | outcome [31] | Potency [32] | Potency [34] | Potency [35] | max response (KB-3-1) 0.954% | Potency [15] | Potency (astro) | max response [36] -1.5% | outcome [37]
-24%: activity change, negative = inhibition [33]
-16.2%: max response [21]
